Laboratory results reported in PubChem BioAssay (NCI).
About 79,000 compounds went through this panel and 15% of them were active in at least one assay; those are over-represented in the sample as a whole. Active and inactive are the calls of the source. No stated cut-off is given here; in the data, active means growth inhibition above about 70%; inactive means the rest.

Assays:
[1] = NCI Yeast Anticancer Drug Screen. Data for the rad52 strain (AID 147);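 further: 0% = growth of vehicle-treated control cultures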; settings: S. cerevisiae rad52 mutant growth inhibition, stronger effect = higher value
How it was run: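 Vehicle-treated cultures served as the reference for growth inhibition of compound-exposed yeast bearing a DNA repair mutation.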

[2] = NCI Yeast Anticancer Drug Screen. Data for the rad50EPP+ strain (AID 151);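 further: 0% = growth of vehicle-treated control cultures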; settings: S. cerevisiae rad50 mutant strain, stronger effect = higher value
How it was run: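 In this screen, rad50EPP+ yeast were exposed to compounds. Growth inhibition was scored against vehicle-treated controls.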

[3] = NCI Yeast Anticancer Drug Screen. Data for the mgt1 strain (AID 153); settings: S. cerevisiae mgt1 mutant growth inhibition, stronger effect = higher value
How it was run: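 mgt1 strain exposed; growth vs vehicle control recorded as inhibition.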

[4] = NCI Yeast Anticancer Drug Screen. Data for the rad50 strain (AID 155);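 further: 0% = growth of vehicle-only cultures of the same strain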; settings: S. cerevisiae rad50 strain growth inhibition, stronger effect = higher value
How it was run: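 Genetically altered yeast (DNA repair pathway); compound treatment; growth inhibition vs vehicle ctrl.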

[5] = NCI Yeast Anticancer Drug Screen. Data for the mec2-1 strain (AID 157); settings: S. cerevisiae mec2-1 strain, stronger effect = higher value
How it was run: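 Vehicle-treated cultures served as reference for growth inhibition of compound-exposed mec2-1 yeast.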

[6] = NCI Yeast Anticancer Drug Screen. Data for the rad14 strain (AID 159);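 further: 0% = growth of vehicle-treated control cultures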; settings: S. cerevisiae rad14 strain growth inhibition, stronger effect = higher value
How it was run: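 Test compounds were applied to a repair-deficient yeast strain. Its growth was then compared with that of cultures given vehicle alone, and inhibition was expressed relative to those controls.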

[7] = NCI Yeast Anticancer Drug Screen. Data for the sgs1 mgt1 strain (AID 161);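 further: 0% = growth of cultures given vehicle only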; settings: S. cerevisiae sgs1 mgt1 strain, stronger effect = higher value
How it was run: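 Test agents were incubated with a DNA-repair-mutant yeast strain. Growth was then read and compared against vehicle-treated controls.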

[8] = NCI Yeast Anticancer Drug Screen. Data for the CLN2oe strain (AID 163);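 further: 0% = growth of vehicle-only control cultures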; settings: S. cerevisiae CLN2oe strain, stronger effect = higher value
How it was run: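 Inhibition relative to vehicle-treated yeast is reported. Cells: strain with genetic alteration in cell-cycle control, grown with compound.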

[9] = NCI Yeast Anticancer Drug Screen. Data for the cln2 rad14 strain (AID 165);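 further: 0% = growth equal to vehicle treated cultures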; settings: S. cerevisiae cln2 rad14 strain, stronger effect = higher value
How it was run: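 Each compound was tested on cln2 rad14 yeast. Inhibition of growth was calculated against vehicle-exposed controls.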

[10] = NCI Yeast Anticancer Drug Screen. Data for the bub3 strain (AID 167); settings: S. cerevisiae bub3 mutant strain, stronger effect = higher value
How it was run: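 Yeast carrying a defined mutation is treated with each compound, and growth is compared with that of vehicle-exposed cells to give inhibition.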

[11] = NCI Yeast Anticancer Drug Screen. Data for the wt2 strain (AID 169);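 further: 0% = growth of vehicle-treated yeast cultures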; settings: S. cerevisiae wt2 strain growth inhibition, stronger effect = higher value
How it was run: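 Inhibition of yeast growth was determined after compound treatment, normalised to controls receiving only vehicle.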

[12] = NCI Yeast Anticancer Drug Screen. Data for the sgs1 strain (AID 173);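 further: 0% = growth of vehicle-only control cultures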; settings: S. cerevisiae sgs1 mutant, stronger effect = higher value
How it was run: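 Screen format: yeast with repair or checkpoint alterations, compound exposure, growth read relative to vehicle.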

[13] = NCI Yeast Anticancer Drug Screen. Data for the mlh1 rad18 strain (AID 175); settings: S. cerevisiae mlh1 rad18 strain growth inhibition, stronger effect = higher value
How it was run: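 Vehicle-treated cultures served as the reference for growth inhibition in a yeast strain carrying DNA damage repair alterations exposed to each compound.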

[14] = NCI Yeast Anticancer Drug Screen. Data for the rad18 strain (AID 177); settings: S. cerevisiae rad18 mutant growth inhibition, stronger effect = higher value
How it was run: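 Test articles were incubated with altered yeast defective in DNA damage repair. Results are given as inhibition of growth versus vehicle.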

[15] = NCI Yeast Anticancer Drug Screen. Data for the mlh1 strain (AID 171);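 further: 0% = growth of vehicle-treated control cultures of the same strain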; settings: S. cerevisiae mlh1 strain growth inhibition, stronger effect = higher value
How it was run: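 Vehicle-normalised growth inhibition of a repair- or checkpoint-altered yeast strain following compound treatment.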

[16] = NCI Yeast Anticancer Drug Screen. Data for the wt1 strain (AID 149);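 further: 0% = growth of vehicle-treated wt1 cultures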; settings: S. cerevisiae wt1 strain (SPY 50644) growth inhibition, stronger effect = higher value
How it was run: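 wt1 yeast, compound-treated; % growth inhibition vs vehicle control.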

[17] = at 5.0 µM (retest, dose inferred, filed as 0.5)
[18] = at 50.0 µM (retest, dose inferred, filed as 5.0)

Measured: growth inhibition

CCOC(=O)[C@H]1Nc2ccc(OC)cc2C2c3ccccc3CC21 (stereo partly drawn)
inactive: [1]; at 1.2 µM -22% | [1]; at 3.7 µM -27% | [1]; at 11.0 µM -20% | [1]; at 33.0 µM 57% | [2]; at 1.2 µM -25% | [2]; at 3.7 µM -19% | [2]; at 11.0 µM -23% | [2]; at 33.0 µM 10% | [2]; at 100.0 µM 4% | [3]; at 1.2 µM -40% | [3]; at 3.7 µM -46% | [3]; at 11.0 µM -46% | [3]; at 33.0 µM 28% | [4]; at 1.2 µM -21% | [4]; at 3.7 µM -12% | [4]; [17] 19% | [4]; at 11.0 µM -19% | [4]; at 33.0 µM 34% | [4]; [18] 9% | [5]; at 1.2 µM -48% | [5]; at 3.7 µM -21% | [5]; [17] -9% | [5]; at 11.0 µM -48% | [5]; at 33.0 µM 29% | [5]; [18] 13% | [5]; at 50.0 µM 34.1% | [6]; at 1.2 µM -54% | [6]; at 3.7 µM -49% | [6]; at 11.0 µM -50% | [6]; at 33.0 µM 0% | [7]; [17] 8% | [7]; [18] 53% | [7]; at 50.0 µM 55.5% | [8]; at 1.2 µM -23% | [8]; at 3.7 µM -28% | [8]; at 11.0 µM -21% | [8]; at 33.0 µM 39% | [9]; [17] 20% | [9]; [18] 37% | [9]; at 50.0 µM 57% | [10]; at 1.2 µM -26% | [10]; at 3.7 µM -19% | [10]; [17] 4% | [10]; at 11.0 µM -27% | [10]; at 33.0 µM 51% | [10]; at 50.0 µM 53.4% | [11]; at 1.2 µM -4% | [11]; at 3.7 µM -14% | [11]; at 11.0 µM -7% | [11]; at 33.0 µM 55% | [12]; at 1.2 µM 22% | [12]; at 3.7 µM 15% | [12]; at 11.0 µM 24% | [13]; [17] -13% | [13]; [18] 34% | [13]; at 50.0 µM 60.4% | [14]; at 1.2 µM 1% | [14]; at 3.7 µM -9% | [14]; at 11.0 µM 3% | [14]; at 33.0 µM 56%
active: [1]; at 100.0 µM 90% | [3]; at 100.0 µM 83% | [4]; at 50.0 µM 70% | [4]; at 100.0 µM 91% | [5]; at 100.0 µM 88% | [6]; at 100.0 µM 82% | [8]; at 100.0 µM 89% | [10]; [18] 83% | [10]; at 100.0 µM 90% | [11]; at 100.0 µM 85% | [12]; at 33.0 µM 71% | [12]; at 100.0 µM 90% | [14]; at 100.0 µM 93%

CC(C)OC(=O)c1ccc(CCc2cc(O)c(Br)cc2O)cc1
active: [1]; at 100.0 µM 79% | [2]; at 3.7 µM 80% | [2]; at 11.0 µM 94% | [2]; at 33.0 µM 97% | [2]; at 100.0 µM 94% | [3]; at 3.7 µM 70% | [3]; at 11.0 µM 71% | [3]; at 33.0 µM 72% | [3]; at 100.0 µM 94% | [4]; at 33.0 µM 98% | [4]; [18] 99% | [4]; at 50.0 µM 86.2% | [4]; at 100.0 µM 97% | [5]; [18] 99% | [5]; at 50.0 µM 91.2% | [5]; at 100.0 µM 87% | [6]; at 11.0 µM 75% | [6]; at 33.0 µM 96% | [6]; at 100.0 µM 92% | [7]; [18] 98% | [7]; at 50.0 µM 88.5% | [8]; at 33.0 µM 92% | [8]; at 100.0 µM 95% | [10]; at 33.0 µM 98% | [10]; [18] 91% | [10]; at 50.0 µM 88.9% | [10]; at 100.0 µM 92% | [11]; at 11.0 µM 95% | [11]; at 33.0 µM 98% | [11]; at 100.0 µM 95% | [15]; at 3.7 µM 70% | [15]; at 11.0 µM 71% | [15]; at 33.0 µM 72% | [15]; at 100.0 µM 94% | [12]; at 100.0 µM 95% | [13]; [18] 99% | [13]; at 50.0 µM 85.2%
inactive: [1]; at 1.2 µM 37% | [1]; at 3.7 µM 50% | [1]; at 11.0 µM 56% | [1]; at 33.0 µM 53% | [2]; at 1.2 µM 66% | [3]; at 1.2 µM 55% | [4]; at 1.2 µM 34% | [4]; at 3.7 µM 49% | [4]; [17] 27% | [4]; at 11.0 µM 66% | [5]; at 1.2 µM 6% | [5]; at 3.7 µM 20% | [5]; [17] 42% | [5]; at 11.0 µM 30% | [5]; at 33.0 µM 32% | [6]; at 1.2 µM 43% | [6]; at 3.7 µM 53% | [7]; [17] 31% | [8]; at 1.2 µM -5% | [8]; at 3.7 µM 19% | [8]; at 11.0 µM 53% | [10]; at 1.2 µM 22% | [10]; at 3.7 µM 22% | [10]; [17] 4% | [10]; at 11.0 µM 52% | [11]; at 1.2 µM 18% | [11]; at 3.7 µM 39% | [15]; at 1.2 µM 55% | [12]; at 1.2 µM 47% | [12]; at 3.7 µM 60% | [12]; at 11.0 µM 58% | [12]; at 33.0 µM 61% | [13]; [17] 45%

C=C1CCC(O)C/C1=C/C=C1\CCCC2(C)C1CCC2C(C)CCCC(C)C (stereo not drawn)
active: [2]; at 100.0 µM 73% | [4]; [18] 84% | [5]; [18] 94%
inactive: [16]; at 1.2 µM -26% | [16]; at 3.7 µM -16% | [16]; at 11.0 µM -12% | [16]; at 33.0 µM -15% | [16]; at 100.0 µM 4% | [2]; at 1.2 µM -16% | [2]; at 3.7 µM -20% | [2]; at 11.0 µM -22% | [2]; at 33.0 µM -8% | [3]; at 1.2 µM -21% | [3]; at 3.7 µM -15% | [3]; at 11.0 µM -7% | [3]; at 33.0 µM -21% | [3]; at 100.0 µM 52% | [4]; at 1.2 µM -18% | [4]; at 3.7 µM -9% | [4]; [17] 13% | [4]; at 11.0 µM 5% | [4]; at 33.0 µM 0% | [4]; at 50.0 µM 51.8% | [4]; at 100.0 µM 30% | [5]; at 1.2 µM -40% | [5]; at 3.7 µM -25% | [5]; [17] 12% | [5]; at 11.0 µM -18% | [5]; at 33.0 µM 2% | [5]; at 50.0 µM -9.05%
